We go through 40 molecules from PubChem BioAssay.

Unmarked numbers belong to inactive results. How the calls were made is not given here.

The experiment has as its system Aerobactin synthetase IucA (Klebsiella pneumoniae, hypervirulent). Kind of experiment: biochemical IucA inhibition screen of LOPAC library by absorbance (AID 1346212).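 Further: 100% = no compound wells and 0% = no enzyme wells.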 The conditions noted are these: IucA enzyme assay, absorbance (OD) readout; active compounds read low;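 tested at 8 µM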.
With `CCCCCCCCCC[Si](C)(C)CCC(=O)NC(Cc1ccc(C)cc1)c1ccccc1` (stereo not given), the remaining activity was 116%.

`O=c1c(O)c(-c2cc(O)c(O)c(O)c2)oc2cc(O)cc(O)c12`: the remaining activity is 115%.

Turning to `Nc1ncnc2c1nc(Sc1ccc(Cl)cc1)n2C1OC2COP(=O)(O)O[C@@H]2[C@@H]1O` (stereo not given in full), the remaining activity is 108%.

Turning to `CC(=O)O[C@H]1C(=O)[C@@]2(C)[C@H]([C@H](OC(=O)c3ccccc3)[C@]3(O)C[C@H](OC(=O)[C@H](O)[C@@H](NC(=O)c4ccccc4)c4ccccc4)C(C)=C1C3(C)C)[C@]1(OC(C)=O)CO[C@@H]1C[C@@H]2O`, the remaining activity is 94.8%.

Consider `COC1(C2=NCCN2)COc2ccccc2O1` (stereo not given), for which the remaining activity was 105%.

On to `Cc1cc2c(cc1Cl)N(C(=O)Nc1ccc(Oc3cccnc3C)nc1)CC2`, for which the remaining activity is 103%.

In the case of `CC1(C)CCC(NC(=O)[C@@H](N)CCC(=O)O)CC1`, the remaining activity was 116%.

For the molecule `NC(N)=NCCC[C@H](N)C(=O)O`, the remaining activity is 111%.

As to `CCCCCCCCCCC/C=C\C(C)(C)/C=C\CCCC(=O)O`, the remaining activity was 86.5%.

`NC(=O)c1ccccc1`: the remaining activity is 109%.

For the molecule `O=c1ccn([C@@H]2O[C@H](COP(=O)(O)OP(=O)(O)O)[C@@H](O)[C@H]2O)c(=O)[nH]1`, the remaining activity is 106%.

As to `CCCCCCCC/C=C\CCCCCCCC(=O)NCCc1ccc(O)c(O)c1`, the remaining activity is 109%.

In the case of `CCCOC(=O)c1c(-c2ccccc2)nc(CC)c(C(=O)SCC)c1CCC`, the remaining activity is 106%.

`CC(=O)OCC(=O)[C@@]1(O)CC[C@H]2[C@@H]3CCC4=CC(=O)CC[C@]4(C)[C@H]3C(=O)C[C@@]21C`: the remaining activity is 102%.

Regarding `Oc1cc2c(cc1O)CN(C(=S)NCCc1ccc(Cl)cc1)CCC2`, the remaining activity is 97.8%.

Take `COc1cc2c(cc1OC)[C@@H](c1ccccc1)CN(C)CC2`: the remaining activity was 102%.

Take `CN1CC(=O)NC1=NC(=O)Nc1cccc(Cl)c1`: the remaining activity was 98.9%.

As for `OCc1cc(C(O)CNCCCCCCOCCCCc2ccccc2)ccc1O` (stereo not given), the remaining activity was 122%.

Consider `c1cc(CN2CCCCC2)cc(OCCCNc2nc3ccccc3s2)c1`, for which the remaining activity is 101%.

Consider `Brc1c(Br)c(Br)c2n[nH]nc2c1Br`, for which the remaining activity was 120%.

Take `Oc1ccc(-c2nc(-c3ccc(F)cc3)c(-c3ccncc3)[nH]2)cc1`: the remaining activity was 119%.

For the molecule `C=C[C@@]1(C)CC(=O)[C@]2(O)[C@@]3(C)[C@@H](O)CCC(C)(C)[C@@H]3[C@H](O)[C@H](OC(C)=O)[C@@]2(C)O1`, the remaining activity is 107%.

Consider `CC[C@H](C)[C@H]1O[C@]2(CC[C@@H]1C)C[C@@H]1C[C@@H](C/C=C(\C)[C@@H](O[C@H]3C[C@H](OC)[C@@H](O[C@H]4C[C@H](OC)[C@@H](O)[C@H](C)O4)[C@H](C)O3)[C@@H](C)/C=C/C=C3\CO[C@@H]4[C@H](O)C(C)=C[C@@H](C(=O)O1)[C@]34O)O2`, for which the remaining activity is 114%.

Take `CC(C(O)c1ccc(O)cc1)N1CCC(Cc2ccccc2)CC1` (stereo not given): the remaining activity is 105%.

Consider `Cn1c(=O)c2c(nc(/C=C/c3cccc(Cl)c3)n2C)n(C)c1=O`, for which the remaining activity was 88.1%.

For the molecule `CNC1(C)C2CCC(C2)C1(C)C` (stereo not given), the remaining activity was 96.4%.

Consider `CSc1ccc(C(=O)c2[nH]c(=O)[nH]c2C)cc1`, for which the remaining activity is 118%.

For the molecule `CCOC(=O)Nc1ccc(NCc2ccc(F)cc2)nc1N`, the remaining activity is 97.8%.

Take `CCCCCCN(CCCCCC)C(=O)Cc1c(-c2ccc(F)cc2)[nH]c2ccccc12`: the remaining activity was 97.1%.

On to `C[C@]12CC[C@@H]3c4ccc(O)cc4CC[C@H]3[C@@H]1CCC2=O`, for which the remaining activity was 103%.

In the case of `Oc1cc(O)cc(/C=C/c2ccc(O)c(O)c2)c1`, the remaining activity was 125%.

Turning to `CN1CCc2cc(Cl)c(O)cc2[C@@H](c2ccccc2)C1`, the remaining activity is 102%.

On to `CNCCC(Oc1ccccc1C)c1ccccc1` (stereo not given), for which the remaining activity is 102%.

`CNCCCC1c2ccccc2C=Cc2ccccc21`: the remaining activity was 101%.

Consider `C[C@@H](CN1CCC(Cc2ccccc2)CC1)[C@@H](O)c1ccc(O)cc1`, for which the remaining activity was 92.9%.

`CC(Oc1ccc(Oc2cnc3ccc(Cl)cc3n2)cc1)C(=O)O` (stereo not given): the remaining activity was 108%.

`N#C/C(=C\c1ccc(O)c(O)c1)C(=O)N1CCc2ccccc21`: the remaining activity is 107%.

Consider `CCCCCC(O)c1cccc(OCc2ccc3ccccc3n2)c1` (stereo not given), for which the remaining activity is 98.9%.

As to `OC[C@H]1O[C@@H](n2cnc3c(Nc4ccccc4)ncnc32)[C@H](O)[C@@H]1O`, the remaining activity is 89.3%.

On to `CN(C)C/C=C(/c1ccc(Br)cc1)c1cccnc1`, for which the remaining activity is 107%.
